This excerpt belongs to a sample that is enriched for hits.
BJeLR viability = BJeLR cell viability reduction. BJeLR fibroblasts viability, CellTiterGlo ATP luminescence, 48 h; HRASV12, hTERT and SV40 LT/ST transformed. viability loss activity score, % (concentration not given with the values). actives 0.64% (n = 30,000). AID 2275; in the data active means viability loss activity score above about 50%;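 further: higher score means fewer live cells and less ATP luminescence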
Shh pathway inh = Sonic Hedgehog pathway inhibition | Shh-LIGHT2 Gli-luciferase reporter, 30 h | inhibition, % (no concentration beside the values) | actives 2.1% (n = 22,000);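 active means mean inhibition across valid replicates above about 65%, limit read from the data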;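 further: pathway switched on by Shh-conditioned medium diluted 1 in 25 in low serum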
MITF inhib = MITF inhibition | TRPM1 promoter luciferase, luminescence, 24 h | inhibition, % (no concentration beside the values) | actives 0.28% (n = 37,000) | AID 2240; in the data active means inhibition above about 85%;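 further: human melanocyte line stably carrying TRPM1 promoter luciferase reporter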
The depositor's hits bear a star; x = not tested or not shown; ! = not active in a repeat.

SMILES | BJeLR viability | Shh pathway inh | MITF inhib
O=C(CCc1nc2ccccc2[nH]1)NCc1ccc(F)cc1Cl | -1 | x | x
CCCCN(C(=S)Nc1cccc(C)c1)C1CCN(C(C)=O)CC1 | 4 | x | x
CC(=O)OC(C(=O)Nc1cccc(C)n1)c1ccccc1 (configuration not stated) | 11 | x | x
COc1cc([C@@H]2c3cc4c(cc3[C@H](O)[C@H]3COC(=O)[C@@H]23)OCO4)cc(OC)c1OC | 93* | 75* | 37
CC(C)(C)c1cc(O)c(C(C)(C)C)cc1O | 4 | 90* | 25
O=C(Nc1ccccc1)C1CCCCC1 | -4 | x | -4
Cc1nn(-c2ccccc2)c2c1C(C(F)(F)F)(C(F)(F)F)C(C#N)=C(N)O2 | 12 | x | x
CC(C)CNC(=O)c1cc(-c2ccccc2O)on1 | 1 | x | x
Cc1c(C(=O)NCc2ccccc2)oc2ccc(S(=O)(=O)N(C)C3CCCCC3)cc12 | 5 | x | x
COc1cccc(CC(=O)NC2CCN(c3ncc(C(F)(F)F)cc3Cl)CC2)c1 | -3 | x | x
O=C(NCCCN1CCN(Cc2c(F)cccc2Cl)CC1)c1cccc(C(F)(F)F)c1 | 0 | x | x
C=CCn1c(=S)sc2c(SCC(N)=O)ncnc21 | 7 | x | x
CCSc1nc2c(c(=O)n1-c1ccccc1)SCC2 | 0 | x | x
CCOC(=O)N1CCC(NS(=O)(=O)c2ccc3oc(=O)c4ncn(CC)c4c3c2)CC1 | 4 | x | x
Cc1ccc(S(=O)(=O)Nc2ccc3c(c2)CC(=O)N([C@@H](C)CO)C[C@H](C)[C@@H](CN(C)Cc2ccc(C(F)(F)F)cc2)O3)cc1 | x | 69* | 23
CC1(C)CCc2cc(-c3ccnc(=S)[nH]3)ccc2O1 | -4 | 66* | 32
Cc1cc(C(=O)Nc2cccc3c2O[C@@H](CN(C)Cc2ccc(Oc4ccccc4)cc2)[C@@H](C)CN([C@@H](C)CO)C3=O)n(C)n1 | -1 | -9 | -13
Cc1cc2cc(CNC(=O)/C=C\c3ccc4c(c3)OCO4)ccc2n1C | -1 | x | x
CC1(C)C(=O)C=C[C@@]2(C)C1C=C[C@]1(C)C2CC[C@@]2(C)[C@H](c3ccoc3)OC(=O)C3OC321 (some centres not stated) | 12 | -331 | 101*
C=CCn1c(=O)c2ccc(C(=O)NCc3ccccc3)cc2n(CC(=O)n2nc(N)cc2C)c1=O | -4 | x | x
C[C@@H]1CN([C@@H](C)CO)C(=O)c2cc(NC(=O)Nc3ccc(F)cc3)ccc2O[C@@H]1CN(C)Cc1ccc(Cl)c(Cl)c1 | -3 | 85* | 74
CCc1cccc(NC(=O)C2=C(C)C(=O)OC23CCCCC3)c1 | 7 | x | x
C[C@@H]1O[C@@H](O[C@H]2[C@@H]3C=CO[C@@H](O[C@@H]4O[C@H](CO)[C@@H](O)[C@H](O)[C@H]4O)[C@@H]3[C@@]3(CO)O[C@@H]23)[C@H](O)[C@H](O)[C@H]1OC(=O)/C=C/c1ccccc1 | x | -3 | x
O=C(NCc1ccccc1)c1noc2c1CCc1ccccc1-2 | 0 | x | x
CCc1cc(C(c2ccc(Cl)cc2)N2CCN(CCO)CC2)c(NC(=O)c2ccccc2)s1 (configuration not stated) | 10 | 81* | 55
SMILES | BJeLR viability | Shh pathway inh | MITF inhib
C=C(CO)C(=O)O[C@H]1C[C@@]23O[C@@H]2CC/C(=C/[C@H]2OC(=O)C(=C)[C@H]12)CO[C@@H]3O | -2 | -28 | -11
C[C@@H]1CCCCO[C@@H](CN(C)Cc2ccncc2)[C@@H](C)CN([C@H](C)CO)C(=O)c2cc(NC(=O)C3CCCCC3)ccc2O1 | x | -18 | -3
Cc1cc(C)c2c3n(nc2n1)C(=O)NC(C(F)(F)F)(C(F)(F)F)N3 | -3 | x | x
O=C(NCCc1ccccc1)C1(S(=O)(=O)c2ccc(Cl)cc2)CC1 | 5 | x | x
N#C/C(=C(\O)c1ccc(C(=O)c2ccccc2)cc1)c1nc2ccccc2s1 | 3 | 96* | 31
COc1cc(NC(=O)CC(C)(C)C)c(OC)cc1Cl | 2 | x | x
Cn1nc(-c2ccccc2F)c2cc(C(=O)NCCCN3CCN(c4ccc(F)cc4)CC3)sc21 | 3 | x | x
C=C1C(=O)O[C@@H]2C3O[C@]3(C)CC/C=C(/C)CC[C@@H]12 (some centres not stated) | 7 | 67* | 68
CC(=O)Oc1ccc(-c2coc3cc(OC(C)=O)cc(OC(C)=O)c3c2=O)cc1 | 1 | -60 | -28
CCOC(=O)Cn1c(=O)oc2cc(S(=O)(=O)N3CCCC3)ccc21 | -2 | x | x
O=C(C1CC1)N1c2ccccc2CCc2ccccc21 | 54* | x | x
CC(=O)N1c2ccccc2N=C(c2ccc(C)cc2)CC1c1ccccc1 (configuration not stated) | -5 | x | x
Cc1nc(-c2ccc(S(=O)(=O)N3CCCc4ccccc43)s2)cs1 | 56* | x | x
CC1(C)CC[C@]2(C(=O)O)CC[C@]3(C)C(=CCC4[C@@]5(C)CC[C@H](O[C@@H]6O[C@H](CO)[C@@H](O)[C@H](O)[C@H]6O)C(C)(C)C5CC[C@]43C)[C@@H]2C1 (some centres not stated) | 1 | 89* | 45
Cc1ccc(S(=O)(=O)N(C)C[C@@H]2Oc3c(NC(=O)Nc4ccc(C(F)(F)F)cc4)cccc3C(=O)N([C@@H](C)CO)C[C@@H]2C)cc1 | 0 | 93* | -1
O=C(C1c2ccccc2Oc2ccccc21)N1CCN=C1SCc1ccccc1F | -3 | x | x
C=CCOC(Cn1ccnc1)c1ccc(Cl)cc1Cl (configuration not stated) | 0 | 36 | 21
CS(=O)(=O)N(CC(=O)Nc1ccc(Cl)c(Cl)c1)c1cc(Cl)cc(Cl)c1 | x | x | 12
CCCCCCCCCC/C=C\CCCCCCCc1cccc(O)c1C(=O)O | -11 | 103* | 81
COc1cccc(-c2cc(=O)c3cc(OC)ccc3o2)c1 | 14 | -142 | 93*
Nc1nc2ccc(OC(F)(F)F)cc2s1 | -5 | 68*! | -44
O=C(NCCN1CCCC1)Nc1ccccc1C(F)(F)F | -4 | x | x
O=C(NCc1cccnc1)/C(=C\c1cccc(Oc2ccccc2)c1)S(=O)(=O)c1ccccc1 | 96* | x | x
